PubChem BioAssay AID1159580 (chemical genetic matrix, 2015)
In all, about 5,500 compounds went through this assay and about 2,000 (36%) were called active. Roughly 18% stayed inconclusive and do not appear here. Rule as the data show it: active = normalized growth mostly below about 0.91 (no sharp cut-off); inconclusive = no clear call, values can overlap the other calls; inactive = mostly above about 0.92. This is one part of the list.

Experiment: chemical genetic growth profiling, strain panel (AID 1159580);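 also: tested at 20 µM; growth read once vehicle control cultures reached saturation at 30 °C; 1 = growth at the plate median or of vehicle wells; lower values mean less growth of the strain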
Settings: growth OD

Measured: normalized growth

NS(=O)(=O)c1cc2c(cc1Cl)NC(CSCc1ccccc1)=NS2(=O)=O
inactive: S. cerevisiae deletion strains, locus YJR075W, strain HOC1, hits give low values 0.971 | S. cerevisiae deletion strains, locus YKL009W, strain mrt4, hits give low values 0.99 | S. cerevisiae deletion strains, locus YKL068W, hits give low values 0.988 | S. cerevisiae deletion strains, locus YKL085W, strain MDH1 (second series), hits give low values 0.998 | S. cerevisiae deletion strains, locus YKL085W, strain MDH1, hits give low values 0.998 | S. cerevisiae deletion strains, locus YKL160W, strain elf1, hits give low values 1.01 | S. cerevisiae deletion strains, locus YKL190W, strain CNB1, hits give low values 0.987 | S. cerevisiae deletion strains, locus YKR001C, strain vps1, hits give low values 0.982 | S. cerevisiae deletion strains, locus YKR026C, strain gcn3, hits give low values 1.02 | S. cerevisiae deletion strains, locus YKR091W, strain srl3, hits give low values 1.02 | S. cerevisiae deletion strains, locus YLL001W, strain dnm1, hits give low values 1.03 | S. cerevisiae deletion strains, locus YLL026W, hits give low values 1.02 | S. cerevisiae deletion strains, locus YLL041C, strain sdh2, hits give low values 1.02 | S. cerevisiae deletion strains, locus YLR027C, strain aat2, hits give low values 1.02 | S. cerevisiae deletion strains, locus YLR039C, strain RIC1, hits give low values 1.05 | S. cerevisiae deletion strains, locus YLR058C, strain SHM2, hits give low values 0.982 | S. cerevisiae deletion strains, locus YLR102C, strain apc9, hits give low values 0.986 | S. cerevisiae deletion strains, locus YLR113W, strain HOG1, hits give low values 0.97 | S. cerevisiae deletion strains, locus YLR221C, strain rsa3, hits give low values 1.02 | S. cerevisiae deletion strains, locus YLR258W, strain gsy2, hits give low values 0.994 | S. cerevisiae deletion strains, locus YLR262C, strain YPT6 (second series), hits give low values 1.05 | S. cerevisiae deletion strains, locus YLR262C, strain YPT6, hits give low values 1.04 | S. cerevisiae deletion strains, locus YLR268W, strain sec22, hits give low values 0.992 | S. cerevisiae deletion strains, locus YLR320W, strain mms22, hits give low values 0.976 | S. cerevisiae deletion strains, locus YLR330W, strain CHS5, hits give low values 0.987 | S. cerevisiae deletion strains, locus YLR342W, strain FKS1 (second series), hits give low values 1.01 | S. cerevisiae deletion strains, locus YLR342W, strain FKS1, hits give low values 1.02 | S. cerevisiae deletion strains, locus YLR357W, strain rsc2, hits give low values 1.02 | S. cerevisiae deletion strains, locus YLR370C, strain arc18, hits give low values 1.01 | S. cerevisiae deletion strains, locus YLR371W, strain rom2, hits give low values 0.974 | S. cerevisiae deletion strains, locus YLR384C, strain iki3, hits give low values 1.02 | S. cerevisiae deletion strains, locus YLR418C, strain cdc73, hits give low values 0.994 | S. cerevisiae deletion strains, locus YML016C, strain PPZ1, hits give low values 0.987 | S. cerevisiae deletion strains, locus YML032C, strain rad52, hits give low values 0.995 | S. cerevisiae deletion strains, locus YML120C, strain ndi1, hits give low values 1.04 | S. cerevisiae deletion strains, locus YML124C, strain tub3, hits give low values 0.995 | S. cerevisiae deletion strains, locus YMR058W, strain fet3, hits give low values 1.02 | S. cerevisiae deletion strains, locus YMR078C, strain ctf18, hits give low values 0.983 | S. cerevisiae deletion strains, locus YMR125W, strain sto1, hits give low values 1.01 | S. cerevisiae deletion strains, locus YMR129W, hits give low values 1.03 | S. cerevisiae deletion strains, locus YMR205C, strain PFK2, hits give low values 1.02 | S. cerevisiae deletion strains, locus YMR223W, strain ubp8, hits give low values 0.985 | S. cerevisiae deletion strains, locus YMR231W, strain pep5, hits give low values 1.01 | S. cerevisiae deletion strains, locus YMR263W, strain SAP30, hits give low values 0.977 | S. cerevisiae deletion strains, locus YMR307W, strain GAS1, hits give low values 0.971 | S. cerevisiae deletion strains, locus YNL067W, strain RPL9B, hits give low values 0.959 | S. cerevisiae deletion strains, locus YNL071W, strain lat1, hits give low values 0.978 | S. cerevisiae deletion strains, locus YNL153C, strain GIM3, hits give low values 0.966 | S. cerevisiae deletion strains, locus YNL183C, strain NPR1, hits give low values 0.909 | S. cerevisiae deletion strains, locus YNL209W, strain ssb2, hits give low values 1 | S. cerevisiae deletion strains, locus YNL233W, strain BNI4, hits give low values 0.958 | S. cerevisiae deletion strains, locus YNL248C, strain rpa49, hits give low values 1 | S. cerevisiae deletion strains, locus YNL250W, strain rad50, hits give low values 0.978 | S. cerevisiae deletion strains, locus YNL271C, strain bni1, hits give low values 0.998 | S. cerevisiae deletion strains, locus YNL298W, strain CLA4, hits give low values 0.982 | S. cerevisiae deletion strains, locus YNL307C, strain MCK1, hits give low values 0.983 | S. cerevisiae deletion strains, locus YNL322C, strain KRE1 (second series), hits give low values 1.02 | S. cerevisiae deletion strains, locus YNL322C, strain KRE1, hits give low values 0.994 | S. cerevisiae deletion strains, locus YNR049C, strain mso1, hits give low values 1.02 | S. cerevisiae deletion strains, locus YNR052C, strain pop2, hits give low values 0.981 | S. cerevisiae deletion strains, locus YOL012C, strain htz1 0.861 | S. cerevisiae deletion strains, locus YOL147C, strain pex11, hits give low values 0.985 | S. cerevisiae deletion strains, locus YOR001W, strain rrp6, hits give low values 1.04 | S. cerevisiae deletion strains, locus YOR061W, strain CKA2, hits give low values 1 | S. cerevisiae deletion strains, locus YOR069W, strain VPS5, hits give low values 0.987 | S. cerevisiae deletion strains, locus YOR070C, strain gyp1, hits give low values 1 | S. cerevisiae deletion strains, locus YOR080W, strain dia2, hits give low values 1.03 | S. cerevisiae deletion strains, locus YOR083W, strain WHI5, hits give low values 1.05 | S. cerevisiae deletion strains, locus YOR106W, strain vam3, hits give low values 1.03 | S. cerevisiae deletion strains, locus YOR136W, strain idh2, hits give low values 0.979 | S. cerevisiae deletion strains, locus YOR144C, strain elg1, hits give low values 0.987 | S. cerevisiae deletion strains, locus YOR184W, strain ser1, hits give low values 0.985 | S. cerevisiae deletion strains, locus YOR231W, strain MKK1, hits give low values 0.959 | S. cerevisiae deletion strains, locus YOR265W, strain rbl2, hits give low values 1.01 | S. cerevisiae deletion strains, locus YOR270C, strain vph1, hits give low values 1.05 | S. cerevisiae deletion strains, locus YOR290C, strain snf2, hits give low values 1.01 | S. cerevisiae deletion strains, locus YOR316C, strain cot1, hits give low values 0.973 | S. cerevisiae deletion strains, locus YPL051W, strain arl3, hits give low values 1.02 | S. cerevisiae deletion strains, locus YPL078C, strain atp4, hits give low values 1.06 | S. cerevisiae deletion strains, locus YPL106C, strain sse1, hits give low values 0.973 | S. cerevisiae deletion strains, locus YPL240C, strain hsp82, hits give low values 1.01 | S. cerevisiae deletion strains, locus YPL256C, strain CLN2, hits give low values 0.935 | S. cerevisiae deletion strains, locus YPR119W, strain clb2, hits give low values 0.98 | S. cerevisiae deletion strains, locus YPR141C, strain kar3, hits give low values 0.973 | S. cerevisiae deletion strains, locus YPR163C, strain tif3, hits give low values 0.982 | S. cerevisiae deletion strains, locus YPR167C, strain met16, hits give low values 0.989 | S. cerevisiae deletion strains, strain wtn01, hits give low values 0.967 | S. cerevisiae strains, strain wild type, hits give low values 0.992
